The values below come from PubChem BioAssay (Tox21).

SMILES strings stand for the structures. Several values for one entry are separate records, joined by “and”; a condition that tells them apart may be missing. Equal values may be shown once. Values without a mark were called inactive. Records with an inconclusive call do not appear. Activity calls are given as the source filed them. Unless noted, the call rests on the fitted dose curve; in most records, active means well fitted curve in the direction sought with a large enough effect in the repeat runs; inconclusive means weak or mixed curves; inactive means no such curve, though single readings can be large; an effect the other way counts as inactive or inconclusive.

Experiment [1] can be described thus: qHTS assay for small molecules that induce genotoxicity in human embryonic kidney cells expressing luciferase-tagged ATAD5 (AID 651632). Further: nearly all actives have a fitted effect of over 15% in size. Further: potency means the concentration at half of the fitted maximal effect. In short, it runs like this:
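Luminescent reporter readout, HEK293T ATAD5-luc line: 16 hr drug exposure (37C, 5% CO2) followed by Amplite, 30 min RT.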

Experiment [2] in a line: qHTS assay for small molecule agonists of the p53 signaling pathway - cell viability (AID 651633; calls by dose curve; further: nearly all actives have a fitted effect of over 30% in size; further: potency means the concentration at half of the fitted maximal effect). In short, it runs like this: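 p53RE-bla cells were treated with compound for 16 hours at 37 C. Cytotoxicity was then measured as CellTiter-Glo luminescence after 30 min at room temperature.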
A short description of experiment [3]: qHTS assay for small molecules that induce genotoxicity in human embryonic kidney cells expressing luciferase-tagged ATAD5 - cell viability (AID 651634; calls by dose curve; further: nearly all actives have a fitted effect of over 25% in size; further: potency means the concentration at half of the fitted maximal effect). An outline of the steps:
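Viability read: CellTiter-Fluor fluorescence, 30 min at 37C. Cells: HEK293T, luciferase-tagged ATAD5. Exposure: 15.5 hr, 37C, 5% CO2, compound or DMSO vehicle.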

Experiment [4] in a line: qHTS assay for small molecule disruptors of the mitochondrial membrane potential - cell viability (AID 720634; calls by dose curve; further: nearly all actives have a fitted effect of over 20% in size; further: potency means the concentration at half of the fitted maximal effect). An outline of the steps: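 HepG2, 1 hr compound, 37 C. ATP luminescence via CellTiter-Glo, 30 min RT, same well as m-MPI.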
Experiment [5] can be described thus: qHTS assay to test for compound auto fluorescence at 590 nm (red) in HepG2 cells (AID 720674). Further: on the % scale 0 is the no-effect control and ±100 the full control effect. In short, it runs like this:
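Seeding: 2,000 HepG2 cells/well, MEM/10% FBS, overnight 37 C. Dosing: compound vs DMSO. Incubation: 1 hr, 37 C, 5% CO2. Read: fluorescence 540 ex/590 em, Rose Bengal sodium as red reference.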

A short description of experiment [6]: qHTS assay to test for compound auto fluorescence at 535 nm (green) in HepG2 cells (AID 720675). Further: on the % scale 0 is the no-effect control and ±100 the full control effect.
A short description of experiment [7]: qHTS assay to test for compound auto fluorescence at 460 nm (blue) in HEK293 cells (AID 720678). Further: on the % scale 0 is the no-effect control and ±100 the full control effect. In short, it runs like this:
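Intrinsic compound fluorescence is recorded in live HEK293 cultures after overnight incubation at 37C, 5% CO2, using excitation 405 nm and emission 460 nm. Values are referenced to triamterene.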

Experiment [8] can be described thus: qHTS assay to test for compound auto fluorescence at 590 nm (red) in HEK293 cells (AID 720679). Further: on the % scale 0 is the no-effect control and ±100 the full control effect. An outline of the steps: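 Red autofluorescence, HEK293 cells: 2,000 cells/well; attach 4-5 hr 37C; add 23 nL cpd or DMSO; incubate o/n 37C 5% CO2; read Ex540/Em590; Rose Bengal sodium reference.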
Experiment [9] can be described thus: qHTS assay for small molecule disruptors of the mitochondrial membrane potential (AID 720635). Further: potency means the concentration at half of the fitted maximal effect. In short, it runs like this: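 HepG2 cells exposed to compound 1 hr at 37C, then Mito-MPS dye 30 min. Ratio read of aggregate (540/590 nm) versus monomer (490/535 nm) fluorescence.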

On to `CCCCCCCCS(=O)C(C)Cc1ccc2c(c1)OCO2` (configuration not stated), for which the Potency result in experiment [1], in [2], in [3], in experiment [4], in experiment [5] and in experiment [6] was “inactive” in each case. Further, the Potency result in experiment [7] and in [8] was “inactive” each time.
Regarding `Oc1cccc(-c2c3nc(c(-c4cccc(O)c4)c4ccc([nH]4)c(-c4cccc(O)c4)c4nc(c(-c5cccc(O)c5)c5ccc2[nH]5)CC4)C=C3)c1`, the Potency result in [1], in experiment [4], in experiment [5], in experiment [6], in experiment [7] and in experiment [8] was “inactive” in each case. The Potency in experiment [2] is 9.44 µM (active); in experiment [3] it was 13.3 µM (active) and 11.9 µM (active).
`O=C(Oc1ccccc1)c1ccccc1C(=O)Oc1ccccc1`: the Potency entry in experiment [1], in [2], in [3], in [5], in experiment [6] and in experiment [7] was “inactive” each time. For the same compound, in experiment [8], the Potency entry is “inactive”.
On to `CCOC(=O)O[C@H](C)OC(=O)c1ccc2c(c1)cc(C(=O)NC1CCN(C(C)C)CC1)n2Cc1cc(-c2ccc(Cl)s2)on1`, for which the Potency entry in experiment [1], in [5], in experiment [6], in [7] and in experiment [8] was “inactive” in each case. Besides, the results for the Potency in experiment [2], in experiment [3] and in experiment [9] were 25.5 µM (active), 57.1 µM (active) and 64.1 µM (active), respectively.
On to `CCCCc1oc2ccc(NS(C)(=O)=O)cc2c1C(=O)c1ccc(OCCCN(CCCC)CCCC)cc1`, for which the Potency entry in [1], in experiment [5], in experiment [6], in [7] and in experiment [8] was “inactive” in each case. The results for the Potency in [2], in experiment [3] and in [4] were 29.8 µM (active), 26.6 µM (active) and 29.8 µM (active), respectively.
Consider `C[n+]1cc2c3c(ccc2c2ccc4cc5c(cc4c21)OCO5)OCO3`, for which the Potency entry in [1], in experiment [5], in [6], in experiment [7] and in experiment [8] was “inactive” in each case. The Potency in experiment [2] was 1.5 µM (active); in experiment [3], 11.9 µM (active); in experiment [4] it was 11.9 µM (active).
Turning to `C[C@H](CCC(=O)O)[C@H]1CC[C@H]2[C@@H]3CC[C@@H]4C[C@H](O)CC[C@]4(C)[C@H]3CC[C@]12C`, the Potency entry in [1], in experiment [3], in experiment [5], in experiment [6], in experiment [7] and in experiment [8] was “inactive” throughout. The Potency in [2] is 27.2 µM (active) and 27.3 µM (active).
With `CCC1OCC(COc2ccc(Oc3ccccc3)cc2)O1` (configuration not stated), the Potency result in experiment [1], in experiment [2], in [3], in experiment [4], in [5] and in experiment [6] was “inactive” each time. Moreover, the Potency result in experiment [7] and in experiment [8] was “inactive” throughout.
Take `Cc1onc(-c2ccccc2Cl)c1C(=O)N[C@@H]1C(=O)N2[C@@H]1SC(C)(C)[C@@H]2C(=O)O`: the Potency result in experiment [1], in experiment [2], in [3] and in experiment [4] was “inactive” throughout. Further, the fluorescence, relative to Rose Bengal in [5] was -0.424% [at 18.6 µM]. In addition, the fluorescence, % of fluorescein control in experiment [6] was -0.13% [at 18.6 µM]. Further, in experiment [7], the fluorescence, % of triamterene was -0.0411% [at 18.6 µM]. For the same compound, the fluorescence, % of fluorescent control in [8] is 0.844% [at 18.6 µM].
For `O=C(OCC(COC(=O)c1ccccc1)(COC(=O)c1ccccc1)COC(=O)c1ccccc1)c1ccccc1`, the Potency entry in experiment [1], in [2], in experiment [4], in [5], in experiment [6] and in [7] was “inactive” in each case. In addition, the Potency result in experiment [8] is “inactive”. Moreover, in experiment [9], the Potency is 3.06 µM (active).
As to `CCN(C(=O)N(CC)c1ccccc1)c1ccccc1`, the Potency result in experiment [1], in experiment [2], in experiment [3], in [5], in experiment [6] and in experiment [7] was “inactive” in each case. Moreover, the Potency result in experiment [8] is “inactive”.
Regarding `OCc1c[nH]c2ccccc12`, the Potency entry in [1], in experiment [2], in experiment [3], in experiment [5], in experiment [6] and in [7] was “inactive” throughout. The Potency entry in experiment [8] is “inactive”.
As for `CC(C)c1ccc2c(c1)CC[C@H]1[C@](C)(CN)CCC[C@]21C`, the Potency result in experiment [1], in experiment [5], in [6], in [7] and in experiment [8] was “inactive” each time. Moreover, the Potency in experiment [2] was 27.3 µM (active); in experiment [3], 38.6 µM (active).
In the case of `Nc1c(Cl)cc(Cl)cc1Cl`, the Potency entry in experiment [1], in [2], in experiment [3], in experiment [4], in experiment [5] and in experiment [6] was “inactive” each time. The Potency result in [7] and in experiment [8] was “inactive” throughout.
Regarding `CCCCN(CCCC)C(=O)N(CCCC)CCCC`, the Potency entry in experiment [1], in experiment [2], in experiment [3], in experiment [5], in [6] and in experiment [7] was “inactive” throughout. Also, the Potency entry in [8] is “inactive”.
Take `CC(C)CCCCCCCCCCCCCCC(=O)O`: the Potency result in experiment [1], in experiment [3], in [5], in [6], in [7] and in experiment [8] was “inactive” throughout. For the same compound, the Potency in experiment [2] was 61.1 µM (active).
In the case of `CC(C)n1nc(-c2cc3cc(O)ccc3[nH]2)c2c(N)ncnc21`, the figures for the Potency in [1], in experiment [2] and in [3] were 9.44 µM (active), 26.6 µM (active) and 0.75 µM (active), respectively. Further, the Potency entry in experiment [4], in experiment [5], in [6], in experiment [7] and in experiment [8] was “inactive” in each case.
On to `CC(C)(C)CC(C)(C)c1ccc(OCCOCC[N+](C)(C)Cc2ccccc2)cc1`, for which the Potency result in experiment [1], in experiment [5], in experiment [6], in experiment [7] and in [8] was “inactive” each time. Further, the Potency in [2] was 29.8 µM (active) and 61.1 µM (active); in [3], 29.8 µM (active) and 68.5 µM (active); in [9], 11.9 µM (active) and 21.7 µM (active).
